Measurements as given in PubChem BioAssay AID1578 (Sanford-Burnham Center for Chemical Genomics, 2009).
Out of some 290,000 compounds screened, about 3,000 (1%) were called active. Rule as the data show it: active = inhibition mostly above about 36% (no sharp cut-off); inactive = mostly below about 34%. The full list was thinned out, with actives kept by preference.

assay: NOD1 signaling inhibitors, primary screen, cell-based, luminescence, uHTS (AID 1578); settings: NOD1-driven NF-kB luciferase reporter cells, at 4 µM, stronger effect = higher value;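 also: HEK-293T reporter cells stimulated with the NOD1 agonist gamma-tri-DAP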

Structure (SMILES) | inhibition
COC(=O)C(=Cc1ccccc1[N+](=O)[O-])C(=O)OC | 28.4% (active)
COc1ccc(CCC(=O)NC(C)C)cc1 | -11.1% (inactive)
N#C/C(=C\c1ccc(Cl)c([N+](=O)[O-])c1)c1ccccn1 | 47.2% (active)
Cc1ccc(C(=O)c2ccc(O)cc2)cc1C | -29.5% (inactive)
O=[N+]([O-])c1cccc(-c2ccc(/C=N/Nc3nc(N4CCCCC4)nc(N4CCCCC4)n3)o2)c1 | 34.4% (active)
O=S(=O)(Nc1ccc(N2CCOCC2)cc1)c1cccs1 | -20.1% (inactive)
O=C(NCCNC(=O)c1ccccc1F)c1ccccn1 | -8.2% (inactive)
COc1cc(SC)ccc1C(=O)Nc1nc(C)cs1 | 91.9% (active)
O=C(COC(=O)CSCC(=O)N1CCCCC1)Nc1ccc(Cl)cc1 | 0% (inactive)
Nc1ncnc(N(c2ccccc2)C2CCCCC2)c1[N+](=O)[O-] | 44.6% (inactive)
c1ccc(-c2noc(-c3ccc4c(c3)OCO4)n2)nc1 | 64.7% (active)
O=C(c1ccc([N+](=O)[O-])cc1)N1CCSC1c1ccccc1 (stereo not given) | -13.8% (inactive)
C=CCN(c1ccccc1C(=O)O)S(=O)(=O)c1ccc(C)cc1 | -26.8% (inactive)
COc1ccc(/C=N/Nc2ccccc2C(=O)O)cc1Cn1cc([N+](=O)[O-])cn1 | -11.8% (inactive)
COc1ccc(Cc2nc3ccc(C(=O)N4CCCC4)cc3o2)cc1OC | 1.3% (inactive)
COc1ccc(-n2ncc3c(N4CCC(C(N)=O)CC4)ncnc32)cc1 | -30% (inactive)
O=C(NCc1ccccn1)c1nc(Cn2cc([N+](=O)[O-])cn2)no1 | -23.2% (inactive)
CC1CCN(C(=O)c2ccccc2NC(=O)c2cccc(S(=O)(=O)N3CCOCC3)c2)CC1 | -2.3% (inactive)
N[C@@H](Cc1cc(I)c(Oc2ccc(O)c(I)c2)c(I)c1)C(=O)O | 14.2% (inactive)
O=C(Nc1ccc(Cl)cc1)Nc1ccccc1Sc1ncc([N+](=O)[O-])s1 | -6.5% (inactive)
C=CCC(=O)NC1CCCc2c1cnn2-c1cc(F)cc(F)c1 (stereo not given) | 6.1% (inactive)
CN(Cc1ccccc1)c1ncnc2sccc12 | 32.5% (inactive)
CN1CCc2c(sc(NC(=O)C3COc4ccccc4O3)c2C(N)=O)C1 (stereo not given) | -27.9% (inactive)
CN(C)CCCNc1ncnc2scc(-c3ccccc3)c12 | -40.3% (inactive)

Structure (SMILES) | inhibition
COC(=O)c1ccc2nc(NC(=O)C(C)(C)C)sc2c1 | 35.8% (inactive)
NC(=O)COC(=O)C1CSC2(c3ccc(F)cc3)CCC(=O)N12 (stereo not given) | -7.5% (inactive)
Cc1cccc(NC(=O)CCCN2C(=O)C(c3ccccc3)Oc3cccnc32)c1C (stereo not given) | 42.2% (active)
COc1ccc(OC)c(-c2csc(NC(=O)Cc3ccc(OC)c(OC)c3)n2)c1 | 25.1% (inactive)
O=C(Nc1cccc(-c2nnc(-c3ccccc3)o2)c1)C1CCCCC1 | 30.6% (active)
COc1ccc(CNC(=O)CCSCc2ccccc2C)cc1 | 49.7% (active)
CC1=CC(=O)C(C(C)C)=C/C1=C(\c1cc(C(C)C)c(OP(=O)(O)O)cc1C)c1ccccc1C(=O)O | 69.3% (active)
Cc1ccc2sc(NC(=O)CSc3nc(C)cc(C)c3C#N)nc2c1 | -16.6% (inactive)
COc1ccc(-c2nnc(-c3cccnc3)o2)cc1OC | -21.1% (inactive)
O=C(Cc1ccccc1F)Nc1nc(-c2cccnc2)cs1 | -9.2% (inactive)
O=C(Nc1ccccc1)C12CC3CC(C1)CC(n1cnc([N+](=O)[O-])n1)(C3)C2 | 1.9% (inactive)
COc1ccc(C)cc1NC(=O)CSc1nnc(COc2ccc(C)cc2)n1Cc1ccco1 | 28.5% (inactive)
CCc1c(C)nc2ncnn2c1NCCc1ccc(Cl)cc1 | 57.5% (active)
O=C(Nc1ccccc1)Nc1ccc2ocnc2c1 | -32.4% (inactive)
Cc1c(CCO)c(=O)[nH]n1S(=O)(=O)c1ccc(Cl)cc1Cl | -2.3% (inactive)
O=C(Nc1ccon1)c1ccc(S(=O)(=O)N2CCOCC2)cc1 | -5.1% (inactive)
CCc1c(C)nc(Nc2nc(C)c3ccc(OC)cc3n2)[nH]c1=O | -7.1% (inactive)
Cc1ccc(C(=O)Nc2ccc(S(=O)(=O)Nc3cnc4ccccc4n3)cc2)cc1 | -14.5% (inactive)
COc1ccc(C(=O)N(CCc2ccccc2)Cc2ccccc2)c(OC)n1 | -5.7% (inactive)
CC(C)(C)n1nnnc1C(c1ccc(F)cc1)N(Cc1ccc(F)cc1)Cc1ccco1 (stereo not given) | -2.1% (inactive)
COc1ccc(C2(c3ccc(OC)cc3)NC(=O)N(CC(=O)N(C)C)C2=O)cc1 | -33.1% (inactive)
Cc1ccc(S(=O)(=O)N2Cc3ccccc3CC2C(=O)Nn2cnnc2)cc1 (stereo not given) | -8.2% (inactive)
O=[N+]([O-])c1cc(CN2CCOCC2)c2cccnc2c1O | 51.3% (active)
CCN1CCN(Cc2ccc(NC(=O)c3ccc(C)c(NC(=O)c4ccnnc4)c3)cc2C(F)(F)F)CC1 | 3.7% (inactive)

Structure (SMILES) | inhibition
O=C1/C(=C\c2ccc(O)cc2)SC(=S)N1Cc1ccccc1 | -9.6% (inactive)
CCCCOCCCNC1=NCCCCC1 | -5.9% (inactive)
C/C(Nc1ccccc1)=C(/C#N)C(N)=O | -14.6% (inactive)
COc1ccccc1C(=O)O/N=C(\N)c1ccccn1 | -10% (inactive)
O=C1CCCCN1CCC(=O)N1CCCC(N2CCN(c3ccccc3)CC2)C1 (stereo not given) | -1% (inactive)
O=C(O)c1ccc(S(=O)(=O)NCC2CCCCC2)cc1 | -9.7% (inactive)
CCOC(=O)/C(=C\c1cccnc1)C(=O)c1cc(C(C)=O)c(Nc2ccccc2)s1 | 102% (active)
Cc1ccc(CNc2nc(N)c([N+](=O)[O-])c(NCc3ccccc3)n2)cc1 | 0.5% (inactive)
CCCn1c(SCC(=O)Nc2nnc(C(C)C)s2)nc2c1c(=O)n(C)c(=O)n2C | 34% (inactive)
CC(=O)Nc1ccccc1C(F)(F)F | 5.2% (inactive)
Cc1ccc(N=Cc2nc(-c3ccc(C)cc3)oc2O)cc1 | 21.9% (inactive)
CCn1c(=O)c(C(C)=O)c(O)c2ccccc21 | -17% (inactive)
CCOC(=O)c1c(-c2ccc(C)cc2)csc1NC1=NS(=O)(=O)c2ccccc21 | 24% (inactive)
O=C(CSc1n[nH]c(-c2ccccc2)n1)Nc1ccc(F)cc1F | -6.2% (inactive)
CC(C)CSC1=NSC2=NC(=O)/C(=C\c3cccs3)C(=N)N12 | 41.8% (inactive)
S=c1[nH]c(-c2ccccc2)cn1-c1ccccc1 | -7.1% (inactive)
Brc1ccc(CSc2ncn[nH]2)cc1 | 19% (inactive)
COc1ccc(OCC(=O)Nc2ccc(S(=O)(=O)N3CCCCCC3)cc2)cc1 | -7.8% (inactive)
COc1ccc(CNc2cc(NCCCO)c([N+](=O)[O-])c3nonc23)cc1 | 48.5% (active)
O=C(CCN1CCN(Cc2ccccc2)CC1)Nc1ccccc1Cl | -19.8% (inactive)
CC(=O)c1cc2c(cc1NC(=O)CCC1CCCC1)OCO2 | 71.2% (active)
Cc1nc2c(=O)n(C)c(=O)n(C)c2nc1Cl | 94.4% (active)
NC(=O)c1ccccc1NC(=O)c1ccccc1S(=O)(=O)c1ccccc1[N+](=O)[O-] | -18.3% (inactive)
COCCNC(=O)/C(C#N)=C/c1ccc(O)c([N+](=O)[O-])c1 | -50.1% (inactive)

Structure (SMILES) | inhibition
CCc1nc(SCC(=O)N2CCCc3ccccc32)c2oc3ccccc3c2n1 | 0.5% (inactive)
CC(=O)N1CCN(c2ccccc2NC(=O)c2ccc(C#N)cc2F)CC1 | 2.6% (inactive)
O=S(=O)(c1cccc(-n2cnnn2)c1)N1CCOCC1 | -8.4% (inactive)
CC(C)(C)c1cc(NC(=O)Nc2ccc(Br)cc2Cl)no1 | -19.7% (inactive)
N#C/C(=C(/O)COC(=O)c1ccc(O)cc1)c1nc2ccccc2[nH]1 | -5.6% (inactive)
Cc1ccc(C(=O)CSc2ncnc3sc4c(c23)CCC(C)C4)cc1 (stereo not given) | -2.7% (inactive)
CCC(NC(=O)c1ccccc1NC(=O)c1ccccc1)C(=O)NNC(=O)c1cccnc1 (stereo not given) | -7.6% (inactive)
Cc1ccc(NC(=O)N(Cc2nc3ccccc3c(=O)[nH]2)Cc2cccs2)cc1 | -2.2% (inactive)
Cc1nn(C(=O)c2ccco2)c(C)c1Sc1ccc([N+](=O)[O-])cc1 | -7.1% (inactive)
Cc1ccccc1C(=O)Nc1ccccn1 | -7.2% (inactive)
C=CCc1cc(S(=O)(=O)c2ccc(O)c(CC=C)c2)ccc1O | 47.4% (active)
CCOC(=O)N1CCC(N(CCN(C)C)C(=S)Nc2cccc(Cl)c2)CC1 | 0.8% (inactive)
Cc1ccccc1NC(=O)Cc1nc(COC(=O)c2cc(Cl)ccc2O)cs1 | -19.6% (inactive)
C=CCSC1=C(C#N)C(c2ccccc2Cl)C(C(=O)c2cccs2)C(O)(C(F)(F)F)N1 (stereo not given) | 63.3% (inactive)
Cc1cc(C)n(-c2ccc(C(=O)Nc3ccccn3)cc2)n1 | -30.3% (inactive)
FC(F)(F)c1cnc(Sc2nnc(-c3cccs3)n2CC2CCCO2)c(Cl)c1 (stereo not given) | -14.9% (inactive)
O=C(Nc1ccccc1Cl)c1ccc2ccccc2c1 | -11.1% (inactive)
O=C(Nc1ccc(S(=O)(=O)N2CCCCCC2)cc1)c1ccc(Br)o1 | 26.1% (inactive)
CCOC(=O)c1cnc2ccc(C(=O)OC)cc2c1Nc1ccc(C(=O)O)cc1 | -16.9% (inactive)
O=C(CN1CCOCC1)N/N=C/c1ccc(-c2cccc(Cl)c2Cl)o1 | -9.3% (inactive)
CCC(O)(CC)C(=O)NN(C(=O)CCl)c1ccccc1 | -63.3% (inactive)
COc1ccc(CNC(=O)/C=C/c2ccc(OCCCF)cc2)cc1 | -6.2% (inactive)
O=C(Cc1cccs1)Nc1nc2ccccc2s1 | -32.2% (inactive)
